In PubChem BioAssay (Tox21):
Values joined by “and” are separate entries in the source; they are usually repeats but may differ in a detail not shown here. Equal entries are not always repeated. Results filed as inconclusive are left out. Active and inactive are the calls of the source. Unless noted, the call rests on the fitted dose curve; in most records, active means well fitted curve in the direction sought with a large enough effect in the repeat runs; inconclusive means weak or mixed curves; inactive means no such curve, though single readings can be large; an effect the other way counts as inactive or inconclusive.

Key:
[1] = molecular target: Estrogen receptor (Homo sapiens) (UniProt P03372); experiment: qHTS assay to identify small molecule antagonists of the estrogen receptor alpha (ER-alpha) signaling pathway using the BG1 cell line in the presence of 0.1 nM 17-beta-estradiol (AID 1259244); further: nearly all actives have a fitted effect of over 50% in size
Procedure, shortened: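 VM7Luc4E2 cells (endogenous full-length ER-alpha, 4×ERE-luciferase), kept 5 days in phenol red-free, charcoal-stripped FBS medium; 4,000 cells/well. Compounds added with 0.1 nM (final) 17beta-estradiol, 22 hr at 37C; luminescence read with ONE-Glo after 30 min.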

[2] = qHTS assay to identify small molecule HDAC inhibitors (AID 1259364); further: nearly all actives have a fitted effect of over 45% in size; further: potency means the concentration at half of the fitted maximal effect
Procedure, shortened: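 Wild-type HCT-116 cells, plated overnight at 37 C, exposed to compounds 2 hr at 37 C; luminogenic HDAC-Glo substrate then added 30 min at room temperature. Luminescence reports relative endogenous class I/II HDAC activity.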

[3] = qHTS assay to identify small molecule HDAC inhibitors - cell viability counter screen (AID 1259365); further: series mostly up to about 92 µM; nearly all actives have a fitted effect of over 50% in size
Procedure, shortened: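 Following a 2hr exposure of overnight-plated wild-type HCT-116 cells to DMSO-delivered compounds, CellTiter-Glo was added and luminescence recorded after 30min at room temperature.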

[4] = qHTS assay to identify small molecule antagonists of the sonic hedgehog signaling (Shh) pathway - cell viability counter screen (AID 1259367); further: nearly all actives have a fitted effect of over 55% in size
Procedure, shortened: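 NIH/3T3-derived Gli1-Luc reporter cells, 2,000/well, plated 4 hr before compound addition, then stimulated with conditioned medium for 24 hr at 37C. Viability measured in the same wells by CellTiter-Fluor fluorescence, reagent added at 23 hr for 1 hr.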

[5] = qHTS assay to identify small molecule agonists of the sonic hedgehog signaling (Shh) pathway (AID 1259368; calls by dose curve;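 further: NIH/3T3-derived 3T3Gli1-Luc cells carrying a stable Gli1-driven firefly luciferase reporter; series mostly up to about 92 µM; nearly all actives have a fitted effect of over 15% in size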)
Procedure, shortened: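 NIH/3T3-derived 3T3Gli1-Luc cells with stably integrated Gli1-driven firefly luciferase, 2,000 cells/well, compounds added after 4 hr. Incubated 24 hr at 37C, 5% CO2; luminescence read after 30 min with luciferase reagent at room temperature.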

[6] = qHTS assay to identify small molecule antagonists of the sonic hedgehog signaling (Shh) pathway (AID 1259369; calls by dose curve; further: nearly all actives have a fitted effect of over 45% in size; further: potency means the concentration at half of the fitted maximal effect)
Procedure, shortened: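 NIH/3T3-derived Gli1-Luc reporter cells plated 4 h, dosed with compound, then stimulated with conditioned medium for 24 h at 37 C. Firefly luciferase luminescence read after 30 min with detection reagent at room temperature.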

[7] = qHTS assay to identify small molecule agonists of the androgen receptor (AR) signaling pathway in the presence of an antagonist - cell viability counter screen (AID 1259379);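 further: MDA-kb2 human breast cancer cells carrying an MMTV luciferase reporter; series mostly up to about 92 µM; nearly all actives have a fitted effect of over 25% in size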
Procedure, shortened: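 MDA-kb2 cells (MMTV-luciferase, AR/GR), 3,000/well, 5 h attachment, then 3.0 µM nilutamide (final) and compounds at 15 concentrations. Viability by CellTiter-Fluor fluorescence after 16 h at 37 °C, 0% CO2, in the reporter wells.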

[8] = qHTS assay to identify small molecule agonists of the estrogen receptor beta (ER-beta) signaling pathway - cell viability counter screen (AID 1259380); further: nearly all actives have a fitted effect of over 30% in size
Procedure, shortened: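 ER-beta-UAS-bla HEK293T cells in medium with 2% charcoal-stripped FBS, pre-incubated 6 hr, then treated 16 hr at 37C. Cytotoxicity read in the same wells by CellTiter-Glo luminescence after 30 min at room temperature.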

[9] = qHTS assay to identify small molecule antagonists of the estrogen receptor beta (ER-beta) signaling pathway - cell viability counter screen (AID 1259382); further: series mostly up to about 92 µM; nearly all actives have a fitted effect of over 55% in size
Procedure, shortened: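 ER-beta-UAS-bla HEK293T cells in 2% charcoal-stripped FBS medium, treated with compound plus 1 nM 17-beta-estradiol for 16 h at 37C. Viability read by CellTiter-Glo luminescence after 30 min at room temperature in the same wells.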

[10] = molecular target: Estrogen receptor (Homo sapiens) (UniProt P03372); experiment: qHTS assay to identify small molecule agonists of the estrogen receptor alpha (ER-alpha) signaling pathway in the presence of an antagonist (AID 1259383; calls by dose curve; further: top concentration of the series differs between compounds; nearly all actives have a fitted effect of over 15% in size)
Procedure, shortened: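 VM7Luc4E2 cells express endogenous full-length ER-alpha with an ERE-luciferase reporter and were hormone-deprived for 5 days. Compounds at 15 concentrations were added with 10.0nM ICI-182,780 for 22hr at 37C. Luminescence was read with ONE-Glo.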

[11] = qHTS assay to identify small molecule agonists or antagonists of the thyroid stimulating hormone receptor (TSHR) signaling pathway - wild type cell line counter screen (AID 1259384; calls by dose curve)
Procedure, shortened: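 Wild-type Hek293 cells, 800/well, 18 h at 37C, then compound with Ro20-1724 for 30 min RT. cAMP by HTRF (cAMP-d2/anti-cAMP cryptate), 1 h RT, fluorescence read. 15 concentrations, triplicates.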

[12] = molecular target: Thyrotropin receptor (Homo sapiens) (UniProt P16473); experiment: qHTS assay to identify small molecule antagonists of the thyroid stimulating hormone receptor (TSHR) signaling pathway (AID 1259385; calls by dose curve; further: nearly all actives have a fitted effect of over 20% in size)
Procedure, shortened: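 TSHR-HEK293 cells (800/well) plated 18 h, then compounds with Ro20-1724 and TSH at 1.5 ng/mL final, 30 min at room temperature. cAMP quantified by HTRF (cAMP-d2/anti-cAMP-cryptate, 1 h); 15 concentrations in triplicate.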

[13] = qHTS assay to identify small molecule agonists of the estrogen receptor alpha (ER-alpha) signaling pathway in the presence of an antagonist - cell viability counter screen (AID 1259386);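 further: series mostly up to about 92 µM; cells exposed to compounds for 22 h at 37 °C before the viability read; nearly all actives have a fitted effect of over 30% in size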
Procedure, shortened: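 Cell viability in VM7Luc4E2 cells (endogenous full-length ER-alpha) measured by CellTiter-Fluor fluorescence in the same wells as the luciferase screen. Cells pre-cultured 5 days in charcoal-stripped serum, then treated 22 h with compounds at 15 concentrations plus 10.0nM ICI-182,780.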

[14] = molecular target: Progesterone receptor (Homo sapiens) (UniProt P06401); experiment: qHTS assay to identify small molecule agonists of the progesterone receptor (PR) signaling pathway (AID 1346784; calls by dose curve; further: nearly all actives have a fitted effect of over 30% in size)
Procedure, shortened: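 Using charcoal-stripped serum (2%) to limit endogenous steroids, PR-UAS-bla HEK 293T cells received compounds for 16 hr at 37C after 6 hr plating; beta-lactamase FRET fluorescence was recorded following 2 hr substrate loading at room temperature.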

[15] = qHTS assay to identify small molecule phospholipidosis (PLD) inducers (AID 1259344; active means well fitted curve in the direction sought with a large enough effect; an effect the other way counts as inactive or inconclusive)
Procedure, shortened: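 HepG2 cells, 900/well, treated with compound plus LipidTOX Red for 24 h at 37 C; amiodarone positive and DMSO negative controls. Fixed with paraformaldehyde/Hoechst, then high-content imaging scored LipidTOX pit count and integrated intensity per well and per cell.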

[16] = qHTS assay to identify small molecule agonists of the sonic hedgehog signaling (Shh) pathway - cell viability counter screen (AID 1259366); further: nearly all actives have a fitted effect of over 50% in size
Procedure, shortened: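 After a 4hr attachment at 37C, NIH/3T3 cells bearing an integrated Gli1-driven luciferase reporter were dosed with compounds. Treatment lasted 24hr, with the final hour including CellTiter-Fluor for a fluorescence viability measurement.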

[17] = molecular target: Progesterone receptor (Homo sapiens) (UniProt P06401); experiment: qHTS assay to identify small molecule antagonists of the progesterone receptor (PR) signaling pathway (AID 1346795; active means well fitted inhibition curve with a large enough effect in the signal ratio in the repeat runs, not every such curve was filed as active; the % refers to the signal ratio)
Procedure, shortened: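 Inhibition of R5020-induced (1 nM final) beta-lactamase reporter signal in PR-UAS-bla HEK293T cells was scored by FRET fluorescence after overnight (16 hr) compound treatment.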

[18] = molecular target: Estrogen receptor beta (Homo sapiens) (UniProt Q92731); experiment: qHTS assay to identify small molecule agonists of the estrogen receptor beta (ER-beta) signaling pathway (AID 1259377; active means well fitted activation curve with a large enough effect in the signal ratio in the repeat runs, not every such curve was filed as active; the % refers to the signal ratio)
Procedure, shortened: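 In HEK293T cells bearing a UAS-beta-lactamase reporter under ER-beta control, DMSO-delivered compounds were incubated for 16 hr at 37C. Activity was detected as fluorescence 2 hours after LiveBLAzer B/G FRET substrate addition.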

[19] = molecular target: Estrogen receptor beta (Homo sapiens) (UniProt Q92731); experiment: qHTS assay to identify small molecule antagonists of the estrogen receptor beta (ER-beta) signaling pathway (AID 1259378; active means well fitted inhibition curve with a large enough effect in the signal ratio in the repeat runs, not every such curve was filed as active; the % refers to the signal ratio)
Procedure, shortened: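 ER-beta-UAS-bla HEK293T cells in 2% charcoal-stripped FBS medium treated with compound plus 1nM final 17-beta-estradiol for 16 hr at 37C. Beta-lactamase reporter read by FRET substrate fluorescence after 2 hours at room temperature.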

[20] = molecular target: Androgen receptor (Homo sapiens) (UniProt P10275); experiment: qHTS assay to identify small molecule agonists of the androgen receptor (AR) signaling pathway in the presence of an antagonist (AID 1259381; calls by dose curve; further: nearly all actives have a fitted effect of over 15% in size)
Procedure, shortened: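 MDA-kb2 cells carrying MMTV-luciferase (AR/GR responsive), 3,000 cells/well, co-treated with 3.0 uM nilutamide final. Compounds at 15 concentrations, 16 hr at 37C without CO2. Luciferase luminescence read after 30 min with ONE-Glo.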

Measured: Potency

Sequence of Progesterone receptor (Homo sapiens) (P06401 whole entry, looked up): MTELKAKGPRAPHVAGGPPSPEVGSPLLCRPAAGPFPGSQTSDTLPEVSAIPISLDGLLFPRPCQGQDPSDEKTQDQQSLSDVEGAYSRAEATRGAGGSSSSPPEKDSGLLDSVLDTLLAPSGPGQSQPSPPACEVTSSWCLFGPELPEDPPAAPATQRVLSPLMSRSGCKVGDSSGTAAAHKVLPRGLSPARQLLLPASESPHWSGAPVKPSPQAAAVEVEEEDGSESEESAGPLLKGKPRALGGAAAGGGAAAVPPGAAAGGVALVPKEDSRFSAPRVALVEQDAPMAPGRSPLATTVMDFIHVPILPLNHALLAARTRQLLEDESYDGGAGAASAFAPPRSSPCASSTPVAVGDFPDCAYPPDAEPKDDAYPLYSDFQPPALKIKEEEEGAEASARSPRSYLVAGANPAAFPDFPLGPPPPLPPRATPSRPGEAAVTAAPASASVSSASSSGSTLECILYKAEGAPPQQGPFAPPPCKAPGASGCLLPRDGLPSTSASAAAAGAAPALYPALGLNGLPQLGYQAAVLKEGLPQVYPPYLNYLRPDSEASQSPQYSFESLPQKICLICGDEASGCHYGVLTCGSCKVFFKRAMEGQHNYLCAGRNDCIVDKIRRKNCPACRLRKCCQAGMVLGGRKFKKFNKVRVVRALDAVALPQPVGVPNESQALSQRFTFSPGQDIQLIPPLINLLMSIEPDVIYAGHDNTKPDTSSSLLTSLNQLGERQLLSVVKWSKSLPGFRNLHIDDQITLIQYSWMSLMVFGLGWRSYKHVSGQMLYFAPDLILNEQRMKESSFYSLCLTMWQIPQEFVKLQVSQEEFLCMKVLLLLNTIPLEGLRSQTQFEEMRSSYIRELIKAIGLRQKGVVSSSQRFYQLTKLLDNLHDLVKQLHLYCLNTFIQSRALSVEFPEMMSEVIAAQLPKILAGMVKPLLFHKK
Sequence of Estrogen receptor beta (Homo sapiens) (Q92731 whole entry, looked up): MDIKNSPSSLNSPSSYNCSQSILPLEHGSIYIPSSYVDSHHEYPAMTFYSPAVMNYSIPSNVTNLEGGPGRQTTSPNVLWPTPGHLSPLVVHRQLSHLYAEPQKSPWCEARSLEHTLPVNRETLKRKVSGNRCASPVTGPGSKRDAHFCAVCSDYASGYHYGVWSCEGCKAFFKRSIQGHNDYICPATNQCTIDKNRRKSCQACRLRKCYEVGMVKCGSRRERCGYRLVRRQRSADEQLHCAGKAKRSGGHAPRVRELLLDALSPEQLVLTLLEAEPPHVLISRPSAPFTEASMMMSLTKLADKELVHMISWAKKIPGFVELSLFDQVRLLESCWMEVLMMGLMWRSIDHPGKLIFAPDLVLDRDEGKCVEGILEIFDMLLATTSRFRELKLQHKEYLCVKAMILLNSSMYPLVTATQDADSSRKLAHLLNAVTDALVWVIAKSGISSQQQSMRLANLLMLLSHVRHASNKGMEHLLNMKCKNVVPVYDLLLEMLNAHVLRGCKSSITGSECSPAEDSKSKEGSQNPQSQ
Sequence of Estrogen receptor (Homo sapiens) (P03372 whole entry, looked up): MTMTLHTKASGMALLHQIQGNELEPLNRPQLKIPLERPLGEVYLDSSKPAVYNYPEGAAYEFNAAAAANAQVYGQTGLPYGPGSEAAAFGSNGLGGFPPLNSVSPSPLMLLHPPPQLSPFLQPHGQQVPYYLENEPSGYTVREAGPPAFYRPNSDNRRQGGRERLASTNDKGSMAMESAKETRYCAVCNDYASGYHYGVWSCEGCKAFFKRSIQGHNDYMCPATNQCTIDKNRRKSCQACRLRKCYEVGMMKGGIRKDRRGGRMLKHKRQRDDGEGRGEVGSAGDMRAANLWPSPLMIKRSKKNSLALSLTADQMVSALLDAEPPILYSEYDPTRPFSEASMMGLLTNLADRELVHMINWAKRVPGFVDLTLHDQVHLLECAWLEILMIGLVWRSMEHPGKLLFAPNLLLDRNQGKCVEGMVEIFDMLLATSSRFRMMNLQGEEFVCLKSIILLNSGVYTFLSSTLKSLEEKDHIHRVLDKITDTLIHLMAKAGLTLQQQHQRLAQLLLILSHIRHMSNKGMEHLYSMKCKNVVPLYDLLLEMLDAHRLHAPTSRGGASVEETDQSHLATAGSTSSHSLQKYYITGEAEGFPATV
Sequence of Thyrotropin receptor (Homo sapiens) (P16473 whole entry, looked up): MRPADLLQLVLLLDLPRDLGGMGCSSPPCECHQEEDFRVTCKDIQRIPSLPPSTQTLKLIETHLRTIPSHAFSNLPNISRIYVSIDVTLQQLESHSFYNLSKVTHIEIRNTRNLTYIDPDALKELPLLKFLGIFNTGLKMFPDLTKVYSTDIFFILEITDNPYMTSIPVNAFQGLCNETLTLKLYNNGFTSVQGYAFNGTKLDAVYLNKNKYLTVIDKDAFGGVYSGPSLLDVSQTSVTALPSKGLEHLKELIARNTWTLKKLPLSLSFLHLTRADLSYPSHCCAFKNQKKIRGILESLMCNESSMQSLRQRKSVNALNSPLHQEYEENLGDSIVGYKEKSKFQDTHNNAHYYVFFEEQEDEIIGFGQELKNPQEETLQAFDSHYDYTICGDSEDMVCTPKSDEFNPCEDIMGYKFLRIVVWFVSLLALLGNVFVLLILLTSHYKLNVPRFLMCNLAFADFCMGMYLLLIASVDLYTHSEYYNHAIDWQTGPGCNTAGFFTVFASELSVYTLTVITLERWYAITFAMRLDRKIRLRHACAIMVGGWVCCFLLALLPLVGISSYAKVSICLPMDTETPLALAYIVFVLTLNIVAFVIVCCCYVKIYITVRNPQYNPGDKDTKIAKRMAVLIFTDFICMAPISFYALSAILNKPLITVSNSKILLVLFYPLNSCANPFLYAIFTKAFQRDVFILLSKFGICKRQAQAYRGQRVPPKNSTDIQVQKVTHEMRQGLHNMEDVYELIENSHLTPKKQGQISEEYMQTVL
Sequence of Androgen receptor (Homo sapiens) (P10275 whole entry, looked up): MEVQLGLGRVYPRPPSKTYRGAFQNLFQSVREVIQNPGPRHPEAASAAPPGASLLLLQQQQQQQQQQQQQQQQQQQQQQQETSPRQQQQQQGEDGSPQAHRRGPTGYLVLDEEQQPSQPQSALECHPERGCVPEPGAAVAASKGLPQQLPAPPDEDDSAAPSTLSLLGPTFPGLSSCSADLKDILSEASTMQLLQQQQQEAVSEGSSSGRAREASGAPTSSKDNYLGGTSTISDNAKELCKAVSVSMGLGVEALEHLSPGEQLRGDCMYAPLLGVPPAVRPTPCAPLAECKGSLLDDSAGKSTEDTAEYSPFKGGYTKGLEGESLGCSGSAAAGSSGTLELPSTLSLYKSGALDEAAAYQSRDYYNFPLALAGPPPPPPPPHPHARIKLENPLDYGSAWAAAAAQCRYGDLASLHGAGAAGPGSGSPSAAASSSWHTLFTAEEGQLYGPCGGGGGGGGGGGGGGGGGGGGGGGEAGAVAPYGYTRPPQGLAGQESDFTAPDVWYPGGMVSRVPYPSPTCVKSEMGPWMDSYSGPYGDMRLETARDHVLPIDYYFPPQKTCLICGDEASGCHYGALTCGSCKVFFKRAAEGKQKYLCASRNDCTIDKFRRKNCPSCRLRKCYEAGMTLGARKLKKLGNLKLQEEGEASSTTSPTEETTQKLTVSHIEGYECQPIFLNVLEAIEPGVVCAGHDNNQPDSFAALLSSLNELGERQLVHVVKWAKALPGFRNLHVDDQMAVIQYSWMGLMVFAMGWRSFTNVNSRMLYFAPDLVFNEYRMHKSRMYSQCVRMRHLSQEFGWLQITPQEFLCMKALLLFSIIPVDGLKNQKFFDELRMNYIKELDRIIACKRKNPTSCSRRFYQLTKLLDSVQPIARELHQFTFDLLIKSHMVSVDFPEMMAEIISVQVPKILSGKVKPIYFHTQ

CON(C)C(=O)Nc1ccc(Cl)c(Cl)c1
active: [2] 27.4 µM and 19.3 µM
not listed: [15] | [16] | [17] | [18] | [19] | [20]
inactive: all other assays above

CCOC(=O)c1ccccc1C(=O)OCC
not listed: [3] | [5] | [18] | [19] | [20]
inactive: all other assays above

C=CC(N)=O
inactive: [1] | [16] | [4] | [6] | [7] | [8] | [9] | [10] | [11] | [12] | [13]

O=c1[nH]c2ccccc2c(=O)o1
not listed: [2] | [3] | [8] | [15] | [18] | [19] | [20]
inactive: all other assays above

O=C(O)c1ccccn1
not listed: [2] | [8] | [11] | [12] | [15] | [16] | [20]
inactive: all other assays above

COC(=O)NS(=O)(=O)c1ccc(N)cc1
not listed: [2] | [15] | [20]
inactive: all other assays above

CCCN(CCC)c1c([N+](=O)[O-])cc(C(F)(F)F)cc1[N+](=O)[O-]
not listed: [3] | [8] | [15] | [18] | [19]
inactive: all other assays above

Cc1ccccc1O
not listed: [3] | [8] | [15] | [20]
inactive: all other assays above

CC1C=[C-]C=C1.[C-]#[O+].[C-]#[O+].[C-]#[O+].[Mn]
not listed: [2] | [3] | [15] | [16] | [20]
inactive: all other assays above

[O-][Cl+2]([O-])O
not listed: [3] | [5] | [15] | [20]
inactive: all other assays above

CC(C)N1C(=O)c2ccccc2NS1(=O)=O
not listed: [5] | [15] | [16] | [18] | [19] | [20]
inactive: all other assays above

c1ccc(OP(Oc2ccccc2)Oc2ccccc2)cc1
not listed: [2] | [5] | [8] | [15] | [16] | [20]
inactive: all other assays above

Cn1cc(-c2ccccc2)c(=O)c(-c2cccc(C(F)(F)F)c2)c1
not listed: [4] | [8] | [13] | [15] | [16] | [18] | [19] | [20]
inactive: all other assays above

CN(N=O)c1ccccc1
not listed: [3] | [5] | [15] | [20]
inactive: all other assays above

O=NN1CCCCCCC1
not listed: [3] | [5] | [8] | [15] | [18] | [19] | [20]
inactive: all other assays above

Cc1cc(-c2cc(C)c(N)c(C)c2)cc(C)c1N
active: [6] 2.74 µM and 21.3 µM
inactive: [1] | [3] | [16] | [4] | [7] | [9] | [10] | [11] | [13] | [14]

CCC[CH2][Sn]([Cl])([Cl])[Cl]
not listed: [2] | [5] | [8] | [15] | [18] | [19] | [20]
inactive: all other assays above

CCC12COCN1COC2
not listed: [3] | [15] | [18] | [19] | [20]
inactive: all other assays above

O=C1CCCN1
not listed: [3] | [8] | [15] | [18] | [19] | [20]
inactive: all other assays above

CNC(=O)Oc1ccccc1OC(C)C
not listed: [2] | [3] | [8] | [15] | [20]
inactive: all other assays above
